Rows were chosen to be rich in hits. Some 3.7% of all compounds tested hit in one or more screens of this group.
esBAF inh = Bmi1 luciferase reporter increase in mESCs, primary screen, esBAF inhibitor project, mouse ES cells, Bmi1 luciferase knock-in, single point. reporter increase, % at 12.5 µM. 24 h; 100% = twice the neutral-well signal. 350,000 tested, 2% active. AID 602393, 2012; in the data active means activation above about 40%; inconclusive means no clear call, values can overlap the other calls;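 further: 0% = median of the plate's neutral control wells and 100% = double that signal; a rise in the Bmi1 reporter signal indicates esBAF inhibition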
rRNA inh HTS = reduced GFP signal of wild-type E. coli, primary screen, bacterial rRNA inhibitor project, GFP/RFP fluorescence, OD600, single point. AID 720706, 2013. GFP signal change (wild-type ribosome), % (test concentration not listed). E. coli WT GFP vs humanized-ribosome RFP mutants, 24 h; stronger effect = lower value; DMSO median 0, no signal -100. 350,000 tested, 1.6% active;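 active means significant combined selectivity score with lowered wild-type GFP, culture density cut under 30%, mutant RFP and density less affected; inactive means any of these conditions unmet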
AF4-AF9 inh = inhibitors of AF4 peptide binding to AF9, primary screen, biochemical, AlphaScreen, biotin-AF4 peptide, FLAG-AF9, single point; Protein AF-9 (Homo sapiens), P42568; inhibition, % at 10 µM; 350,000 tested, 0.47% active; AID 651704, 2012;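 active means every replicate reaching a set inhibition limit, whatever the replicate mean, cut at about 25% in these data; inconclusive means mean inhibition reaches that limit but some replicates miss it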;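 further: 0% = plate neutral control median and 100% = total signal loss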
Target sequence (P42568 whole entry, looked up): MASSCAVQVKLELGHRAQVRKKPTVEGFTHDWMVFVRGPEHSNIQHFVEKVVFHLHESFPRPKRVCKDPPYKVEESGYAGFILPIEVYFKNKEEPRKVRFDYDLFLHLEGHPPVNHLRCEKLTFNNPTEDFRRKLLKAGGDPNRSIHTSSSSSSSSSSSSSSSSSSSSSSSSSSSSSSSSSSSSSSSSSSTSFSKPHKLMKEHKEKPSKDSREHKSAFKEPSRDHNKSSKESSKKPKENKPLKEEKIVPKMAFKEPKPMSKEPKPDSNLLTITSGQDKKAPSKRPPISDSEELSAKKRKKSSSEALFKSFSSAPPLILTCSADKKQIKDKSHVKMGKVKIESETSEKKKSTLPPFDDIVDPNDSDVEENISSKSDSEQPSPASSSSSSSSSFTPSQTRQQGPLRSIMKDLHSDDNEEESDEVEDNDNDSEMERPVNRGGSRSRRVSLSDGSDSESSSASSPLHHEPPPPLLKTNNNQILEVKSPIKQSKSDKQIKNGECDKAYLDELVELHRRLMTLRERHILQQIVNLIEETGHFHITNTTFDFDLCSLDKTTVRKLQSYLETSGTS
MITF act = activators of MITF-driven TRPM1 promoter reporter, primary screen, cell-based, SK-MEL-5, luciferase, single point | SK-MEL-5 TRPM1-promoter luciferase, 24 h; % of positive control, neutral wells = 0 | activation, % at 12.5 µM | 300,000 tested, 0.75% active | AID 588334, 2011;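 active means mean activation of at least 80% with every replicate also reaching 80%; inconclusive means mean reaches 80% but some replicate falls short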;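 further: 0% = neutral control wells and 100% = parthenolide positive control wells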
Wnt act = Wnt/beta-catenin pathway activators, primary screen, cell-based, plate reader, single point. Wnt/beta-catenin reporter cell assay, activator. activation, % at 9.35 µM. 300,000 tested, 1.2% active; in the data active means activation above about 30%, passing the limit was not always enough; inconclusive means no clear call, values can overlap the other calls;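 further: 0% = neutral control wells and 100% = positive control wells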
* marks the source's active call; other numbers are inactive results; ? = inconclusive; · = no result shown.

SMILES	esBAF inh	rRNA inh HTS	AF4-AF9 inh	MITF act	Wnt act
S=c1[nH]nc(-c2ccc3ccccc3n2)n1-c1ccccc1	-4	2	-10	-1	2
O=S(=O)(c1ccc(F)cc1)N1CCCCN2[C@H](CO)[C@H](c3ccc(C4=CCCCC4)cc3)[C@H]2C1	-9	-58	6	·	·
C=CCN(C(=O)c1oc2c(Cl)cc(C)cc2c1C)C1CCS(=O)(=O)C1 (configuration not stated)	64*	-14	-3	111*	29
Cc1ccc(/C=C\c2nccc3c2[nH]c2ccccc23)cc1	55*	-34	-23	11	-4
Cc1ccc(NC(=O)COC(=O)CC2CC3CCC2C3)cc1S(=O)(=O)N1CCOCC1 (configuration not stated)	-11	-24	1	2	-1
COc1ccc(/C=C/C(=O)NCCc2nc3ccccc3[nH]2)cc1	17	-26*	-3	·	0
CC(C)(C)C(=O)NNC(=O)c1cc2sccc2s1	·	5	-5	-4	41*
COc1ccc(NS(=O)(=O)c2cccc(NC(=O)COc3ccc(OC)cc3)c2)cc1	·	-12	4	-2	0
O=C(NC1CC1)C1=C[C@@H](c2ccccc2)C[C@@H](OCCCCO)O1	-7	1	-7	4	2
COc1cc2c(c(OC)c1OC)C(c1ccc(O)cc1)CC(=O)O2 (configuration not stated)	-6	-3	-2	13	-1
CCOc1ccc(OCc2ccc(C(=O)OCc3ccccn3)o2)cc1	·	·	·	5	33*
N#C/C(=C\c1ccc(N2CCOCC2)cc1)c1ccccc1	27	·	·	143*	33*
COC(=O)c1ccc(-c2nc(CN3CCN(Cc4cccc(C)c4)CC3)c(C)o2)cc1	6	-9	2	·	-1
CCc1cccc2c(C(=O)COC(=O)c3ccc(O)cc3)c[nH]c12	49*	-17	-2	11	3
C/C=C/c1cnc2c(c1)C(=O)N([C@@H](C)CO)C[C@@H](C)[C@@H](CN(C)S(=O)(=O)c1ccc(C)cc1)O2	1	4	-6	·	·
Cc1cccc(-c2noc(CCc3ccccc3)n2)c1	63*	-4	-4	·	?
Cc1ccc(OCc2cc(C(=O)N3CCN(c4ccccc4)CC3)no2)cc1C	?	-1	0	83*	36*
O=C(Nc1cccc([N+](=O)[O-])c1)Nc1cccc([N+](=O)[O-])c1	·	-18*	3	11	3
CN1CCN(C(=O)C[C@@H]2CC[C@H]3[C@@H](COC[C@H](O)CN3C(=O)Nc3ccc(Cl)cc3)O2)CC1	11	-34*	-2	·	·
Cc1cc(C(=O)COc2ccccc2C(N)=O)c(C)n1C1CC1	·	-28	3	23	39*
Cc1csc(C(C#N)C(=O)c2cc3ccccc3o2)n1 (configuration not stated)	46*	-12	·	62	25
O=C(NC1CC1)C1=C[C@@H](c2ccc(Br)cc2)C[C@@H](OCCCCO)O1	1	-19*	-1	6	-1
CCc1nc(NCc2cccs2)c2nnn(Cc3ccccc3)c2n1	-1	5	0	·	-1
CCc1nc(N2CCN(S(=O)(=O)c3ccc(Br)cc3)CC2)c2c(C)c(C)sc2n1	0	·	·	10	·
CCCn1c(SCC(=O)NC2CCCCC2)nnc1-c1ccncc1	-2	·	·	-11	54*
SMILES	esBAF inh	rRNA inh HTS	AF4-AF9 inh	MITF act	Wnt act
C[C@@H]1CCCCO[C@@H](CN(C)C(=O)Nc2ccc(C(F)(F)F)cc2)[C@H](C)CN([C@@H](C)CO)C(=O)c2cc(NC(=O)Nc3ccc(C(F)(F)F)cc3)ccc2O1	-5	1	·	·	·
CCC(C)NC(=O)c1cc(-c2ccccc2O)on1 (configuration not stated)	57*	0	1	·	12
COC(=O)c1ccc(NC(=O)c2cccc(C)c2[N+](=O)[O-])cc1	34	-22*	1	2	2
COc1ccc(C(=O)Nc2ccc3ccccc3c2)cc1OC	86*	-2	-1	·	15
CCCCSc1nnc(-c2ccc(NC(C)=O)cc2)n1C	·	·	·	4	·
CCOC(=O)C(=O)/C(=C\N(C)C)c1onc(-c2c(Cl)cccc2Cl)c1C(=O)OC	-2	·	·	-2	-2
O=C(Cn1nc(-c2ccccc2)c2ccccc2c1=O)Nc1ccccn1	48*	·	·	37	·
COc1ccc(CNC2=CC(=O)CC(C)(C)C2)cc1	-1	·	·	-6	10
COCCn1c(SCC(=O)Nc2ccc(NC(C)=O)cc2)nc2ccccc2c1=O	-3	7	3	8	9
COc1ccc(/C=N/NC(=O)c2ccc(COc3ccccc3Cl)o2)cc1	·	4	·	-3	·

Screens deposited in PubChem BioAssay by Broad Institute.
